Assay outcomes from PubChem BioAssay.
HSF1 inhib = HSF1 inhibitors in luciferase reporter cells, primary screen, cell-based, NIH3T3, luminescence; NIH3T3-HGL HSE-luciferase, MG132-induced, luminescence 8 h; hits give low values; activity change, negative = inhibition, % at 7.5 µM (by protocol); 300,000 tested, 0.77% active; AID 2098, 2009;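 active = more than half of replicate wells show activity change below -50%, luminescence cut by over half; inconclusive = some wells, but at most half, below -50%; inactive = no replicate well below -50%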;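 also: luciferase reports HSF-1 transcriptional activity via heat shock element; 0% = median of DMSO wells and -100% = zero luminescence signal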
HSF1 activator = HSF-1 activators, primary screen, NIH3T3-HGL cells, MG132 stress, luminescence, single point; NIH3T3-HGL HSF-1 luciferase reporter, 8 h; 100% = twice DMSO control signal; activation, % at 9 µM; 300,000 tested, 1.7% active;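 active = mean replicate activation of at least 50% with a set share of replicates each reaching 50%; inconclusive = only one of those two conditions met; inactive = mean below 50% and too few replicates reaching it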;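 also: 0% = median of the neutral control wells and 100% = twice that signal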
MITF TRPM1 HTS = activators of MITF-driven TRPM1 promoter reporter, primary screen, cell-based, SK-MEL-5, luciferase, single point | SK-MEL-5 TRPM1-promoter luciferase, 24 h; % of positive control, neutral wells = 0 | activation, % at 12.5 µM | 300,000 tested, 0.75% active | AID 588334, 2011;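 active = mean activation of at least 80% with every replicate also reaching 80%; inconclusive = mean reaches 80% but some replicate falls short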;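 also: 0% = neutral control wells and 100% = parthenolide positive control wells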
esBAF inh = Bmi1 luciferase reporter increase in mESCs, primary screen, esBAF inhibitor project, mouse ES cells, Bmi1 luciferase knock-in, single point; reporter increase, % at 12.5 µM; 24 h; 100% = twice the neutral-well signal; 350,000 tested, 2% active; AID 602393, 2012; in the data active = activation above about 40%; inconclusive = no clear call, values can overlap the other calls;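 also: 0% = median of the plate's neutral control wells and 100% = double that signal; a rise in the Bmi1 reporter signal indicates esBAF inhibition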
Wnt bcat act = Wnt/beta-catenin pathway activators, primary screen, cell-based, plate reader, single point; AID 743398, 2014; activation, % at 9.35 µM; 300,000 tested, 1.2% active; Wnt/beta-catenin reporter cell assay, activator; in the data active = activation above about 30%, passing the limit was not always enough; inconclusive = no clear call, values can overlap the other calls;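 also: 0% = neutral control wells and 100% = positive control wells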
Starred values were filed as active, the others as inactive; ? = inconclusive; nt = no result shown. The list is not random: actives were taken first. Their share in the collection is about 3.8%.

SMILES	HSF1 inhib	HSF1 activator	MITF TRPM1 HTS	esBAF inh	Wnt bcat act
C[C@H](CO)N1C[C@H](C)[C@@H](CN(C)C(=O)c2ccncc2)OCCCC[C@H](C)Oc2ccc(NS(=O)(=O)c3cn(C)cn3)cc2C1=O	nt	nt	nt	-1	nt
CCOc1ccc2nc(COC(=O)c3cccc([N+](=O)[O-])c3)c(C(C)=O)[n+]([O-])c2c1	27	69*	nt	nt	0
Cc1ccc(/C=N/Nc2nc3ccccc3s2)o1	6	9	21	nt	35*
COc1cccc(/C=C/C(=O)c2cccc([N+](=O)[O-])c2)c1OC	21	58*	5	nt	6
COc1cc(-c2nnc(COc3ccc(Cl)cc3C)o2)cc(OC)c1OC	4	2	2	-4	-5
Cc1noc(C)c1NC(=O)Nc1ccc2c(c1)CC(=O)N([C@H](C)CO)C[C@H](C)[C@H](CN(C)S(C)(=O)=O)O2	nt	nt	nt	0	nt
CCOc1ccc(CN(C)CC(O)COC(c2ccc(OC)cc2)c2ccc(OC)cc2)cc1 (configuration not stated)	26	57*	13	nt	-2
CCCC(=O)OCC(=O)Nc1ccc(N=Nc2ccccc2)cc1	nt	nt	64	nt	51*
O=C(CCN1CCC(c2cccs2)=N1)c1cccs1	38	65*	nt	nt	0
N/C(Cc1nc(-c2ccc(Br)cc2)cs1)=N\O	17	55*	17	nt	0
C[C@H](CO)N1C[C@H](C)[C@H](CN(C)Cc2ccc(C(=O)Nc3ccccc3N)cc2)Oc2ccc(NS(=O)(=O)c3cccs3)cc2C1=O	nt	nt	nt	-16	nt
Cc1c(N(C)S(=O)(=O)c2cccc(C(=O)NC(C)C)c2)c(=O)n(-c2ccccc2)n1C	23	62*	4	nt	-2
COCc1ccc(-c2c(-c3ccc(OC)cc3)oc(=O)c3cc(OC)c(OC)cc23)cc1	nt	nt	111*	?	28
O=C(NCc1ccccc1Cl)[C@H]1[C@H](CO)[C@H]2Cn3c(cccc3=O)[C@H]2N1C(=O)C1CCCC1	nt	nt	nt	4	nt
Cc1ccc(S(=O)(=O)Nc2ccc3c(c2)C(=O)N([C@H](C)CO)C[C@H](C)[C@H](CN(C)C(=O)NC2CCCCC2)OCCCC[C@H](C)O3)cc1	nt	nt	nt	6	nt
O=C(Nc1cccc(O)c1)c1cccc(S(=O)(=O)N2CCCCCC2)c1	10	30	32	53*	7
CC1CCN(c2ccc(NC(=S)NC(=O)c3ccco3)cc2)CC1	14	61*	17	46*	nt
O=C(Nc1cccc(Cl)c1)N[C@H]1CC[C@@H](CCNC(=O)C2CCCC2)O[C@@H]1CO	nt	nt	nt	0	nt
Cc1cnc(C(=O)Nc2ccccc2F)cn1	1	10	72	nt	nt
O=C(c1cccs1)N1CCn2c1nc1ccccc12	0	17	82*	36	15
C[C@@H]1CN([C@H](C)CO)C(=O)c2cc(NS(=O)(=O)c3ccc(F)cc3)ccc2O[C@@H](C)CCCCO[C@@H]1CN(C)S(=O)(=O)c1ccc(F)cc1	nt	nt	nt	2	nt
CC(C)(C)OC(=O)N[C@@H](Cc1ccccc1)c1nnc(SCC(=O)c2ccc(Cl)cc2)o1	12	55*	-12	3	nt
COc1ccccc1/C=N/Nc1nccnc1Cl	-4	0	58	42*	13
C[C@H](CO)N1C[C@H](C)[C@H](CN(C)S(=O)(=O)c2ccc(F)cc2)Oc2ccc(NC(=O)Nc3ccc4c(c3)OCO4)cc2CC1=O	nt	nt	nt	9	nt
C[C@H]1CN([C@@H](C)CO)C(=O)c2cc(C3=CCCC3)cnc2O[C@H]1CN(C)Cc1ccccn1	nt	nt	nt	-1	nt
SMILES	HSF1 inhib	HSF1 activator	MITF TRPM1 HTS	esBAF inh	Wnt bcat act
Fc1cccc(F)c1/C=N/Nc1ccccn1	33	?	12	nt	6
Cc1ccc(S(=O)(=O)Nc2cccc3c2O[C@H](CN(C)S(=O)(=O)c2ccccc2)[C@@H](C)CN([C@@H](C)CO)C3=O)cc1	nt	nt	nt	3	nt
CCn1cnc2cc(NCc3ccc(Br)cc3)ccc21	19	19	nt	nt	36*
CCOC(=O)/C(C#N)=C(C)/C=C1\Sc2ccccc2N1CC	9	30	58	67*	17
C/C(=N\NC1=NCCN1)c1ccc(N)c([N+](=O)[O-])c1	-72*	-75	-5	-3	-2
COc1cccc(CNc2cccc3cccnc23)c1O	37	76*	-6	4	nt
c1ccc(N2CCN(c3nc4ccccc4[nH]3)CC2)nc1	15	63*	24	nt	3
CN1CCN(C(=O)C[C@H]2CC[C@@H]3[C@H](COC[C@@H](O)CN3CC3CC3)O2)CC1	nt	nt	nt	-5	nt
O=C(C[C@@H]1CC[C@H](NC(=O)c2cccc(F)c2)[C@H](CO)O1)Nc1nccs1	nt	nt	nt	4	nt
Cc1ccc(S(=O)(=O)Nc2ccc3c(c2)C(=O)N([C@H](C)CO)C[C@@H](C)[C@@H](CN(C)C(=O)NC2CCCCC2)OCCCC[C@H](C)O3)cc1	nt	nt	nt	14	nt
CCCNC(=O)c1cc2ccccc2c(=O)o1	-1	10	-2	nt	2
Nc1nc(CSC(=S)N2CCOCC2)nc(Nc2ccccc2)n1	3	40	118*	nt	45*
CSc1ncccc1C(=O)OCC(=O)c1ccc(Cl)s1	nt	nt	nt	7	-1
Cn1ncc([N+](=O)[O-])c1C(=O)Nc1ccccc1Cl	-73*	-77	-2	6	1
Cc1cccc(C(=O)Nc2ccc(C(=O)/C=C/c3cccnc3)cc2)c1	120	163*	-26	42*	nt
COc1ccc(OCc2nnnn2-c2ccccc2)cc1	14	55*	4	nt	nt
Cc1ccc(C(=O)Nc2ccccc2C(=O)O)cc1S(=O)(=O)Nc1ccc(Br)cc1	-1	-4	nt	nt	0
Cc1cc(N2CCN(c3ccccc3)CC2)nc2ccccc12	10	18	8	24	4
Cc1ccc(C(=O)NCCc2ccccc2)cc1S(=O)(=O)N1CCOCC1	nt	nt	71	68*	27
O=C(C=Cc1cccc(O)c1)c1ccccc1O	nt	nt	9	?	-3
CC(C)NC(=O)N(C)C[C@@H]1Oc2ccc(NC(=O)Nc3ccccc3)cc2CC(=O)N([C@@H](C)CO)C[C@H]1C	nt	nt	nt	1	nt
Cc1ccc(S(=O)(=O)N(C)C[C@H]2Oc3ccc(NC(=O)NC4CCCCC4)cc3C(=O)N([C@H](C)CO)C[C@@H]2C)cc1	nt	nt	nt	-1	nt
Cc1nn(C)cc1S(=O)(=O)Nc1ccc2c(c1)OCCO2	-63*	-69	12	nt	-3
